High-throughput results as filed in PubChem.
Rab9 promoter act – activates the Rab9 promoter | Potency, µM (series often up to 9.22 µM), inactives show at the top dose activation, negative = inhibition, usual class: activators | AID 485297 | Huh7 Rab9 promoter-luciferase reporter, luminescence, 24 h | 320,000 compounds, 2.8% hits; further: % of control where 0% means no effect; nearly all actives have a fitted effect of over 60% in size
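Cells were plated at 1500 per well in reduced-serum medium with 10% FBS and left 2 h. Compound in DMSO was then added for 24 h at 37 °C. Reporter signal was read by luminescence after 10 min with luciferase detection reagent.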
FLuc modulator – counter-screen for miR-21 project: firefly luciferase inhibitors or activators. P08659. purified FLuc, Km substrates, luminescence inhibition. Potency, µM (top dose mostly 57.5 µM), for the others: at the highest dose activity change, negative = inhibition, hits mostly inhibitors. 360,000 compounds, 6.9% hits. AID 588342;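 further: plate controls were vehicle for no effect and reference inhibitor for full effect; nearly all actives have a fitted effect of over 55% in size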
Target sequence (P08659 whole entry, looked up): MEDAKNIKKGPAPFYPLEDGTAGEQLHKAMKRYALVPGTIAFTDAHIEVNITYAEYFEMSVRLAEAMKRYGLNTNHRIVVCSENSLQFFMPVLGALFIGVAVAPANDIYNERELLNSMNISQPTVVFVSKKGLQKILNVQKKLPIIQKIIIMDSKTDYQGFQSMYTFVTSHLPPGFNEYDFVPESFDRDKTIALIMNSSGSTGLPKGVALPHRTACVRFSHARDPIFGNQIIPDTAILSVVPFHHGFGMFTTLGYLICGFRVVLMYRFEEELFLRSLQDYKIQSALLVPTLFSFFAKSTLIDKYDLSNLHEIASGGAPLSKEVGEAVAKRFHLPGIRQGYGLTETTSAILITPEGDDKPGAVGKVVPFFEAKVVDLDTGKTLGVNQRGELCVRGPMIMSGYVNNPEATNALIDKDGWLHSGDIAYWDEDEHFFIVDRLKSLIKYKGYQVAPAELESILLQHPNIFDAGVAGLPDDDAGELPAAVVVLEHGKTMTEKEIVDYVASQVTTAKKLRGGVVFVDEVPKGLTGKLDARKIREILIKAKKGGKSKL
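Purified P. pyralis luciferase, 10 nM final, with Km-level 10 uM D-luciferin and 10 uM ATP in 50 mM Tris acetate pH 7.5, 10 mM Mg acetate, 0.01% Tween-20, 0.05% BSA; 6-point qHTS titration about 60 µM downward; luminescence read.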
ELG1 genotoxic – inducers of genotoxicity in HEK293T ELG1-luciferase cells; Potency, µM (titrated, usually from 46 µM), for the others: top-dose activity change, positive = activation, usual class: activators; 330,000 compounds, 1.3% hits; HEK293T ELG1-luciferase reporter, luminescence, 16 h; further: % of control where 0% means no effect; nearly all actives have a fitted effect of over 60% in size
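Cells (2,000/well) expressing the ELG1-luciferase fusion are dosed by pin tool and kept 16 hr at 37 °C, 5% CO2. Signal comes from ONE-Glo luciferase reagent after 30 min at room temperature.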
SMN2 splice enh – increases expression of the SMN2 splice variant; HEK293 SMN2-luciferase splicing reporter, luminescence, 30-36 h; Potency, µM (highest dose often 46.1 µM), without a hit: at the top dose activity change, positive = activation, most hits filed as activators; 210,000 compounds, 2.8% hits; AID 1458; further: % of control where 0% means no effect; nearly all actives have a fitted effect of over 55% in size
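HEK293 cells carry an SMN2 […]–luciferase reporter in which exon 7 inclusion puts luciferase in frame. Cells were plated 10-12 h before compound addition, then incubated 30-36 h at 37C. ONE-Glo luminescence was read; sodium butyrate at 4.5 mM final served as control.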
NPC1 prom act – NPC1 promoter activation | Huh7 NPC1 promoter luciferase reporter, 24 h | Potency, µM (doses to about 9.22 µM), inactives show at the top dose activation, usual class: activators | 320,000 compounds, 2.4% hits; further: % of control where 0% means no effect; nearly all actives have a fitted effect of over 60% in size
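In 1536-well qHTS, Huh7 cells harboring an NPC1 promoter–luciferase construct received compound for 24 h; activation was quantified by luminescence following luciferase reagent addition.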
KinaseGlo FLuc – blocks Kinase-Glo luciferase, a counter-screen artifact | Q27757 | Kinase-Glo luciferase, ATP luminescence, 8 min | Potency, µM (series often up to 38.3 µM), for inactives: at the top dose activity change, negative = inhibition, hits mostly inhibitors | 200,000 compounds, 0.28% hits; further: on the % scale 0 is the no-effect control and ±100 the full control effect; nearly all actives have a fitted effect of over 60% in size
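Substrate mix (final 50 mM imidazole pH 7.2, 50 mM KCl, 7 mM MgCl2, 10 uM ATP, 0.01% Tween 20, 0.05% BSA) plus pin-tool compound, then Kinase-Glo detection mix; 8 min ambient, luminescence read.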
* hit, by the source's call; u = inconclusive; x = not tested or not shown; [ ] = dose if it differs, or a comment. A selection: hits, their analogues and other compounds. The true share with any hit is near 7.5%. The call rests on the fitted dose curve; in most records, active means well fitted curve in the direction sought with a large enough effect; inconclusive means small, poorly fitted or top-dose-only effect, or another doubt; inactive means no such curve, though single readings can be large; an effect the other way counts as inactive or inconclusive. Potency means the concentration at half of the fitted maximal effect.

SMILES	Rab9 promoter act	FLuc modulator	ELG1 genotoxic	SMN2 splice enh	NPC1 prom act	KinaseGlo FLuc
O=c1c2cccc3c(N4CCOCC4)ccc(c32)c2nc3ccccc3n12	1%	5.4µM*	u	-21%	-1%	-6%
O=C(Nc1ccc(C#Cc2ccccc2)cc1)C1CC1	1.4µM*	5.4µM*	u	3.5µM*	2.5µM*	1%
CCN(CC)S(=O)(=O)c1cccc(NC(=O)CNc2cccc(S(=O)(=O)N3CCOCC3)c2)c1	-40%	-1%	-4%	x	-28%	x
O=C(COc1ccc2ccccc2c1)Nc1cccc(C(=O)Nc2ccccc2C(=O)O)c1	-3%	24µM*	1%	-8%[1.84 µM]	-1%	0%
COc1ccc(-c2nc3c(Br)c(N)c(Br)cc3o2)cc1	u	1.3µM*	3%	-18%	3.2µM*	5%
CCc1ccccc1N(C)C(=O)Cn1cnc2sc(C)c(S(=O)(=O)N3CCN(c4ncccn4)CC3)c2c1=O	x	-3%	x	3%	x	x
CC1CCC(NC(=O)CN2C(=O)NC(C)(C)C2=O)CC1 (stereo unspecified)	-8%	-1%	0.12µM*	x	1%	x
Cc1cc(C(=O)N(C)C)sc1-c1ccccc1	28%	21µM*	u	10µM*	u	2%
CCN1C(=O)/C(=C/C=C2/SCCN2C)SC1=S	0.45µM*	0.85µM*	u	u	0.45µM*	-18%
Cc1ccc(C2=NN(CC(=O)O)C(=O)CC2)cc1	-6%	-2%	-1%	x	-3%	x
CCC(=O)NCCc1sc2nc(-c3ccc(OC)cc3)nn2c1C	x	19µM*	x	x	x	x
COc1cccc(-c2cc(C(=O)Nc3ccc4c(c3)OCO4)no2)c1	17%	-8%	u	-5%	20%	x
O=C(/C=C\c1ccccc1)Nc1nccs1	0.89µM*	1.9µM*	u	4µM*	1.6µM*	-18%
Cc1ccc(C2=CSC3=NNC4(CCCCC4)NN23)cc1	4.5µM*	11µM*	15%	-17%	-14%	1%
COc1cccc(NC(=O)c2sc(NC(=O)c3ccncc3)nc2C)c1	0%	19µM*	-4%	x	-2%	x
Cc1ccc(-c2cc(C(=O)NC3=NCCS3)c3cc(Br)ccc3n2)o1	10%	6µM*	-6%	5%	4%	0%
CCc1ccc(C(=O)COC(=O)CNC(=O)CNC(=O)Cc2ccccc2)cc1	-2%	u	-1%	-7%	1%	-2%
CCCc1cc(NCCCn2ccnc2)n2nc(C)c(-c3ccccc3)c2n1	1%	5%	-4%	x	-10%	x
COCCNC(=O)C(c1ccncc1)N(Cc1ccccc1)C(=O)Cn1nnc2ccccc21 (stereo unspecified)	u	u	0%	13µM*	u	-3%
O=C(Cc1ccccc1F)NNC(=O)c1ccncc1	0%	2%	4%	x	-3%	x
COc1cccc(CNC(=O)c2sc3nc(C)cc(C)c3c2-n2cccc2)c1OC	x	-4%	x	x	x	x
Clc1ccc(-c2cnc(Oc3ccccc3)nc2)cc1	2.8µM*	2.7µM*	u	14µM*	0.79µM*	-2%
Cc1cc(C(=O)CSc2nc3ccccc3c(=O)[nH]2)c(C)n1CC1CCCO1 (stereo unspecified)	u	13µM*	14%	-53%	16%	-2%
COCCC(=O)N1CCC(Oc2ccc(C(=O)N3C[C@H]4CC[C@H]3C4)cc2)CC1	10%	2%	-1%	x	-3%	x
Cc1cc(C)n2nc(C(=O)OCC(=O)c3cc(C)n(CC4CCCO4)c3C)nc2n1 (stereo unspecified)	-4%	-17%	-1%	6%	1%	6%
SMILES	Rab9 promoter act	FLuc modulator	ELG1 genotoxic	SMN2 splice enh	NPC1 prom act	KinaseGlo FLuc
CCN(Cc1ccccc1)c1ccccc1	x	x	x	4%	x	x
Cc1cccc(C(=O)Nc2ccc(O)cc2)c1	u	u	27%	27%	u	-12%
O=C(CCCN1C(=O)/C(=C/c2ccccc2Cl)SC1=S)Nc1cccnc1	-32%	13µM*	-10%	x	-22%	x
CCCCCS(=O)(=O)CCCCCCCCCCn1c(-c2ccc(O)cc2)c(C)c2cc(O)ccc21	x	x	x	-114%	x	0%
Cc1ccc(C(=O)NCCc2nnc3c(C(F)(F)F)cc(Cl)cn23)o1	-5%	0%	0%	x	0%	x
COc1ccccc1-c1cc(C(=O)NCc2ccccc2)no1	-1%	24µM*	-2%	-9%	0%	-2%
COC(=O)c1ccc(N2NC(=O)/C(=C/c3ccc(-c4ccc(Cl)c(C(=O)O)c4)o3)C2=O)cc1	0%	11µM*	2%	11%	0%	-4%
O=C(COC(=O)c1ccccc1)NC(=O)NC1CCCC1	-3%	-5%	2%	x	-2%	x
c1ccc(CCNc2ncnc3c2cnn3-c2ccccc2)cc1	1.6µM*	6.7µM*	u	11µM*	3.2µM*	2%
Cc1cccc(-c2nc(SCC(=O)Nc3ccc4c(c3)OCCO4)c(-c3ccccc3)[nH]2)c1	x	8.5µM*	x	-41%	x	x
CS(=O)(=O)c1ccc2nc(NC(=O)Oc3ccccc3)sc2c1	-4%	u	4%	9%	2%	-6%
Cc1cc(NC(=O)CSc2nnc(-c3ccco3)o2)no1	x	0%	x	-10%	x	-2%
O=C(Nc1cccc(C(F)(F)F)c1)c1noc2c1CCc1ccccc1-2	x	u	x	-7%	x	x
CCCOc1ccc(-c2nc(-c3ccc(N)cc3)cs2)cc1	u	7.6µM*	5%	x	24%	x
Cc1cc(C)c2nc(Nc3nc(-c4ccccc4)cc(=O)[nH]3)nc(C)c2c1	1%	1.7µM*	4%	x	9%	x
O=C(NNC(=O)c1ccc(Cl)cc1Cl)c1csc(-c2cccnc2)n1	17%	5.4µM*	3%	x	25%	x
C/C(=N\NC(=O)c1ccc(Cl)c(Cl)c1)c1ccc(Br)s1	-8%	0%	0%	-46%	-9%	0%
O=C(Cc1ccccc1)Nc1ccc2[nH]ncc2c1	1%	-18%	-5%	x	9%	x
Cc1cc(C(=O)Nc2nc3c(s2)CCCC3)cs1	1µM*	0.6µM*	u	u	u	u
CC(C)c1ccc(S(=O)(=O)/N=C2\C=C(NS(=O)(=O)c3ccccc3)C(=O)c3ccccc32)cc1	12%	19µM*	-10%	x	8%	x
Cc1cccc(NC(=O)C2CCN(c3nnc(-n4c(C)ccc4C)s3)CC2)c1C	x	-4%	x	7%	x	x
Cc1ccsc1/C=C1\CCC(C2CCCC2)C1=O (stereo unspecified)	3.5µM*	2.1µM*	u	x	2.8µM*	-18%
Cc1cccc(NC(=O)COc2ccc3oc4c(c3c2)CCCC4)n1	-4%	u	27%	3%	16%	-5%
C=CCn1c(SCc2c(C)noc2C)nc2ccccc2c1=O	-18%	1%	10µM*	-18%	-22%	-1%
